# In PubChem BioAssay AID624040 (The Scripps Research Institute Molecular Screening Center, 2012):
# Out of some 360,000 compounds screened, about 2,100 (0.58%) were called active. The full list was thinned out, with actives kept by preference. Values without a mark were called inactive.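 The calls were made as follows: active = inhibition above a per-plate cutoff, the mean of that plate's test compounds plus 3 SD (cut at about 27% in these data); inactive = the rest.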
# Target: Muscarinic acetylcholine receptor M5 (Homo sapiens) (UniProt P08912)
# Assay: human M5 muscarinic receptor antagonists, primary screen, CHO cells, Fluo-8 calcium fluorescence (AID 624040);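 also: 0% = acetylcholine EC80 with DMSO and 100% = DMSO without agonist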
# Details: CHO-hM5 cells, ACh EC80, at 3 µM, stronger effect = higher value
# Muscarinic acetylcholine receptor M5 (Homo sapiens), sequence (P08912 whole entry, looked up): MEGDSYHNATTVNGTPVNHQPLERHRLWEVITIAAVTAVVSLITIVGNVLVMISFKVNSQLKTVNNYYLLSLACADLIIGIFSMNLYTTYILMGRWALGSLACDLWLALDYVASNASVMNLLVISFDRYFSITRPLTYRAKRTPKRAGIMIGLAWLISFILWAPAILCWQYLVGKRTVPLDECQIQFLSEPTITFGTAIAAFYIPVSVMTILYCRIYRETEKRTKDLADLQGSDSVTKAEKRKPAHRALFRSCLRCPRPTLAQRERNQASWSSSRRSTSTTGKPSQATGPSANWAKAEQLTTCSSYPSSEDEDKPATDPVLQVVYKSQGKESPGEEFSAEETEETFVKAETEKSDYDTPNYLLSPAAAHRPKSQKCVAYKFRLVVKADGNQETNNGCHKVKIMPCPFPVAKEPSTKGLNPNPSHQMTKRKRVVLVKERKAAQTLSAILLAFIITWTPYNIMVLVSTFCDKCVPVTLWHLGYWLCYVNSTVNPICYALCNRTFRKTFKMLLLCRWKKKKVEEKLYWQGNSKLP
row,Compound,inhibition
1,CC(NC(=O)C(=O)Nc1nccs1)c1ccccc1 (stereo not drawn),30.9% (active)
2,CN(C)C(=O)c1ccc2c(c1)C1C3CCC(C3)C1C(c1ccccc1)N2 (stereo not drawn),-2.46%
3,CC(C)OCCCNc1ncnc2c1[nH]c1ccc(F)cc12,36.1% (active)
4,CCOc1ccc(C(=O)NCC(=O)N2CCCCCCC2)cc1OCC,1.82%
5,NC(=O)C1CCN(C(=O)c2ccc(F)c(S(=O)(=O)N3CCOCC3)c2)CC1,13.8%
6,Cc1ccc(C23CC4CC(CC(C(=O)NCC(=O)O)(C4)C2)C3)cc1,6.84%
7,O=C(/C=C(O)/C=C/c1ccc(O)cc1)/C=C/c1ccc(O)cc1,54.8% (active)
8,COCCNC(=O)C1(C)CCCN(Cc2cccc(F)c2)C1 (stereo not drawn),4.07%
9,COc1ccccc1NC(=O)CSc1nnc(-c2ccoc2C)n1CCc1ccccc1,6.68%
10,OC(c1ccccc1)(c1ccccc1)C1CCN(CCCOc2ccccc2)CC1,97.1% (active)
11,N=c1n(Cc2ccc(Cl)cc2)c2ccccc2n1CC(O)c1ccco1 (stereo not drawn),2.61%
12,CC(C)(C)NC(=O)CN(C(=O)c1ccc(Cl)nc1)c1cccc2ccccc12,0.44%
13,OC(C#CCN1CCOCC1)(c1ccccc1)C1CCCCC1 (stereo not drawn),7.29%
14,CC(=O)NC(c1cccs1)c1cc(Br)c2cccnc2c1O (stereo not drawn),-3.57%
15,CC(Sc1nn(-c2ccc(Cl)cc2)c(=S)s1)C(=O)NCC1CCCO1 (stereo not drawn),-4.62%
16,COc1cccc(-c2ccc(C#N)c(SCC(=O)NCCc3ccc(Cl)cc3)n2)c1,-0.91%
17,CC(=O)N1CCN(Cc2cc(=O)oc3cc(C)ccc23)CC1,-1.45%
18,COc1ccc(CCNC(=O)CCC(=O)NC2CCCCC2)cc1OC,15.9%
19,O=C(CSc1nccn1-c1cccc(F)c1)NC1CCCC1,0.21%
20,O=C(CSc1nccc(=O)[nH]1)Nc1ccc(N2CCOCC2)c(Cl)c1,12.6%

row,Compound,inhibition
1,CCOc1ccc(C(C)=O)cc1CSc1nnc(-c2ccncc2)n1CCOC,12%
2,COc1ccccc1C(CNC(=O)c1cccc(S(=O)(=O)Nc2ccc(F)cc2)c1)N(C)C (stereo not drawn),98% (active)
3,Cc1cc(C(F)(F)F)nn1CC(=O)N1CCCC1,-0.38%
4,CC(=O)OCC(COC(C)=O)OC(C)=O,-2.99%
5,CCN(CC)C(=O)C1CCC(C)(C(=O)O)C1(C)C (stereo not drawn),8.62%
6,CCc1ccc(-c2cc(C)no2)cc1S(=O)(=O)NCCc1ccc(S(N)(=O)=O)cc1,-7.03%
7,CCC1CCC/C1=N\NC(=O)c1ccc(Cl)cc1 (stereo not drawn),27.5% (active)
8,Cc1ccc(NC(=O)c2ccc(Oc3ncccn3)cc2)cc1,9.93%
9,CCCCCCCCn1c2c(c(=N)c3c1CCC3)CCCC2,32.9% (active)
10,CCN1CCN(C(=O)Cn2nc(C)n3c(cc4c(OC)cccc43)c2=O)CC1,2.41%
11,CN(C)c1ccc(/C=C2\NC(=S)N(Cc3ccccc3)C2=O)cc1,52.7% (active)
12,Cc1ccc(OCc2cc(C(=O)N(C)CCn3ccnc3C)no2)cc1C,-4.53%
13,COC(=O)[C@]12CCCCC=C1N(CCC1=CCCCC1)C(=O)[C@H](CC(=O)N1CCSCC1)C2,1.29%
14,O=C(CC(O)(C(F)(F)F)C(F)(F)F)Nc1ccc(Cl)c(Cl)c1,17.8%
15,O=C(CCCN=C1NS(=O)(=O)c2ccccc21)OCC(=O)c1ccc(F)c(F)c1,7.17%
16,Cc1ccc(Cn2cc(CN3CC(N4CCN(C)CC4)CS3(=O)=O)nn2)cc1 (stereo not drawn),0.4%
17,CCCCn1nnnc1C(c1ccccc1)N1CCN(c2ccccc2OC)CC1 (stereo not drawn),2.03%
18,COc1ccc(S(=O)(=O)N2CCCC(C(=O)N3CCN(C)CC3)C2)cc1C (stereo not drawn),10.1%
19,CC(=O)Oc1ccc(C(=O)Nc2nccs2)cc1,-0.3%
20,COc1ccc(S(=O)(=O)NCCCCOc2ccc(Cl)cc2)cc1,32.2% (active)

row,Compound,inhibition
1,Cc1ccccc1NC(=O)Cc1nc(COC(=O)C(C)(C)Oc2ccc(Cl)cc2)cs1,0.92%
2,CC(C)CC(=O)NC(=S)NNC(=O)c1cccc([N+](=O)[O-])c1,32.7% (active)
3,N#Cc1ccc(OCCN2C(=O)NC3(CCSC3)C2=O)cc1 (stereo not drawn),-5.81%
4,c1ccc2cc3[nH]c(CN4CCCCC4)nc3cc2c1,7.88%
5,CCOc1c(OC)cccc1C(=O)NCC1(c2ccccc2)CCCC1,15.3%
6,COc1ccccc1NC(=S)N1CCN(C(c2ccccc2)c2ccccc2)CC1,32.8% (active)
7,CC(C)c1ccc(NC(=O)COC(=O)c2ccc(CN3CCCC3=O)cc2)cc1,11.4%
8,Cc1ccc(S(=O)(=O)N2CCC(N3CCCCCC3)CC2)cc1,6.92%
9,O=C(CCl)Nc1ccc(Sc2ccc(NC(=O)CCl)cc2)cc1,2.24%
10,c1ccc(COc2ccccc2CNCc2cccnc2)cc1,6.7%
11,O=C(NCc1ccccc1CN1CCCC1)C1CCN(S(=O)(=O)c2ccc(Cl)cc2)CC1,1.2%
12,CCOC(=O)c1c(S(=O)(=O)Nc2ccc(CN3CCC(C)CC3)cc2)c(C)n(C)c1C,0.52%
13,O=C(O)c1n[nH]nc1-c1ccccc1,-3.66%
14,O=C(c1ccc2c(c1)C(=O)N(Cc1ccncc1)C2=O)N1CCN(S(=O)(=O)c2ccc(OC(F)(F)F)cc2)CC1,11.6%
15,Nc1nnc(SCC(=O)NC2CCCc3ccccc32)s1 (stereo not drawn),2.63%
16,COc1cccc(CNC(=O)CCC2CCCN(C(=O)c3cc(C)[nH]n3)C2)c1 (stereo not drawn),32.7% (active)
17,Cc1ccc(C(=O)N2CC(=O)Nc3ccc(F)cc3C2c2ccc(F)cc2)cc1 (stereo not drawn),11.2%
18,CSc1ccccc1OCc1cc(C(=O)N2C[C@H]3CC[C@H]2C3)no1,23.9%
